From PubChem BioAssay (NCI) come the findings set out here.

Compounds without any hit were thinned out: in the full panel of roughly 83,000, 20% have a hit.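 The test compound was applied at a single concentration to cells in 96-well plates for 48 hours, and percent growth was recorded.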 Values without a mark were called inactive. Active and inactive are the calls of the source. The calls were made as follows: active = growth percent below 10; inactive = the rest.

Among the test systems are NCI-H23 lung; NCI-H226 lung; NCI-H322M lung; HOP-62 NSCLC; NCI-H460 lung; HOP-92 NSCLC; NCI-H522 lung; A549/ATCC NSCLC; 786-0 renal; COLO 205 colon; DU-145 prostate; K-562 leukemia; MALME-3M melanoma; MDA-MB-231 breast; RXF 393 renal; SF-268 CNS; SF-295 CNS; SF-539 CNS; UACC-257 melanoma; M14 melanoma.
Holding throughout (experiment): NCI-60 one-dose screen, 48 h (100 = growth as untreated, 0 = no growth, -100 = all killed)
What all share (conditions): 10 µM unless noted

Turning to `Cc1ccc(C(=O)Nc2ccccc2C(=O)N/N=C(\c2ccccc2)c2ccccn2)cc1`, the growth in the experiment on NCI-H23 lung was 32.6%; in the experiment with NCI-H226 lung it was 30.3%; in the experiment on NCI-H322M lung it was 33.4%; with HOP-62 NSCLC it was 14.5%; with NCI-H460 lung, 5.43% (active); in the experiment on HOP-92 NSCLC it was 52.7%. Also, the growth was 24.1% with NCI-H522 lung; 17.2% in the experiment with A549/ATCC NSCLC; -17.1% (active) in the experiment with 786-0 renal; 14.1% with COLO 205 colon; 22.7% with DU-145 prostate; 19.9% in the experiment with K-562 leukemia. The growth is 37.9% in the experiment with MALME-3M melanoma; 34.4% with MDA-MB-231 breast; 40.4% in the experiment with RXF 393 renal; 20.2% in the experiment on SF-268 CNS; 23% with SF-295 CNS; 8.97% (active) in the experiment with SF-539 CNS. Moreover, the values for the growth in the experiment on UACC-257 melanoma and with M14 melanoma were 8.34% (active) and -38.9% (active), respectively.

In the case of `c1ccc2c(-c3c4ccsc4cc4[nH]c5ccccc5c34)c[nH]c2c1`, the growth in the experiment on NCI-H23 lung is 51.6%; in the experiment on NCI-H226 lung, 67.9%; in the experiment on NCI-H322M lung it was 69.6%; in the experiment on HOP-62 NSCLC, 39.7%; in the experiment with NCI-H460 lung, 11.6%; in the experiment on HOP-92 NSCLC it was 63.1%. Moreover, the growth was 22.7% in the experiment on NCI-H522 lung; 39.2% with A549/ATCC NSCLC; 27.9% with 786-0 renal; 58.4% with COLO 205 colon; 66.3% in the experiment with DU-145 prostate; 16% with K-562 leukemia. In addition, the growth is 46.7% with MALME-3M melanoma; 55% in the experiment with MDA-MB-231 breast; 32.2% in the experiment with RXF 393 renal; 40.7% with SF-268 CNS; 26.7% with SF-295 CNS; 17.9% with SF-539 CNS. Besides, the growth was 66.9% in the experiment on UACC-257 melanoma and 8.79% (active) with M14 melanoma.

On to `CCCC1C(C(=O)OCC)=C(N)Oc2cc(O)ccc21` (stereo not given), for which the growth was 90.7% in the experiment on NCI-H23 lung; 78.9% in the experiment with NCI-H226 lung; 109% in the experiment on NCI-H322M lung; 76.7% in the experiment on HOP-62 NSCLC; 93.1% in the experiment with NCI-H460 lung; 74.8% in the experiment with HOP-92 NSCLC. Further, the growth with NCI-H522 lung is 77.2%; with A549/ATCC NSCLC, 101%; in the experiment with 786-0 renal it was 95.1%; in the experiment on COLO 205 colon, 96.3%; in the experiment with DU-145 prostate, 103%; with K-562 leukemia, 85.6%. The growth in the experiment on MALME-3M melanoma was 98.8%; in the experiment with MDA-MB-231 breast it was 93.6%; with RXF 393 renal, 131%; in the experiment on SF-268 CNS, 104%; in the experiment with SF-295 CNS it was 102%; in the experiment on SF-539 CNS, 93.8%. For the same compound, the growth in the experiment with UACC-257 melanoma was 104%; in the experiment with M14 melanoma it was 90.5%.

Turning to `O=C(Nc1cccc(C2=NCCN2)c1)c1ccc(OCCCOc2ccc(C(=O)Nc3cccc(C4=NCCN4)c3)cc2)cc1`, the growth in the experiment on NCI-H23 lung is 1.27% (active); with NCI-H226 lung, 52.8%; in the experiment with NCI-H322M lung it was -0.261% (active); in the experiment on HOP-62 NSCLC, 57.4%; in the experiment with NCI-H460 lung, 6.54% (active); in the experiment on HOP-92 NSCLC, 18.8%. The growth with NCI-H522 lung is -18.6% (active); in the experiment with A549/ATCC NSCLC, -55.3% (active); with 786-0 renal it was 58.1%; in the experiment with COLO 205 colon, -18.7% (active); with DU-145 prostate it was 9.35% (active); in the experiment on K-562 leukemia it was 27.2%. Moreover, the growth with MALME-3M melanoma is -82% (active); in the experiment on MDA-MB-231 breast, -10.5% (active); in the experiment with RXF 393 renal, -19.9% (active); with SF-268 CNS, 25.9%; in the experiment with SF-295 CNS, 52.1%; with SF-539 CNS, -43.7% (active). The growth was -11% (active) in the experiment with UACC-257 melanoma and 30.4% in the experiment with M14 melanoma.

`C=C(C)[C@@H]1CC[C@]2(C(=O)N3CCN(C)CC3)CC[C@]3(C)[C@H](CC[C@@H]4[C@@]5(C)CCC(=O)C(C)(C)[C@@H]5CC[C@]43C)[C@@H]12`: the growth in the experiment on NCI-H23 lung is 89.9%; with NCI-H226 lung, 88.5%; in the experiment with NCI-H322M lung it was 91.5%; with HOP-62 NSCLC it was 86.4%; with NCI-H460 lung, 21%; with HOP-92 NSCLC it was 52.8%. In addition, the growth with NCI-H522 lung is 85.1%; in the experiment on A549/ATCC NSCLC, 85.1%; in the experiment on 786-0 renal it was 71.1%; in the experiment with COLO 205 colon it was 72.4%; with DU-145 prostate it was 82.8%; in the experiment on K-562 leukemia it was 60.5%. The growth in the experiment on MALME-3M melanoma is 89%; in the experiment on MDA-MB-231 breast, 79.4%; in the experiment with RXF 393 renal, 80.5%; with SF-268 CNS it was 77.2%; in the experiment with SF-295 CNS it was 103%; with SF-539 CNS, 73.9%. Moreover, the values for the growth in the experiment on UACC-257 melanoma and with M14 melanoma were 101% and 94.7%, respectively.

On to `C#CCNC(=O)[C@H](Cc1ccccc1)NC(=O)[C@]12CC[C@@H](C(=C)C)[C@@H]1[C@H]1CC[C@@H]3[C@@]4(C)Cc5c([nH]c6ccccc56)C(C)(C)[C@@H]4CC[C@@]3(C)[C@]1(C)CC2`, for which the growth in the experiment on NCI-H23 lung was 94.9%; in the experiment on NCI-H226 lung it was 90.2%; in the experiment on NCI-H322M lung it was 93.9%; in the experiment with HOP-62 NSCLC it was 95.2%; in the experiment on NCI-H460 lung, 104%; in the experiment with HOP-92 NSCLC, 69.7%. For the same compound, the growth in the experiment with NCI-H522 lung was 87.9%; with A549/ATCC NSCLC, 84.7%; in the experiment with 786-0 renal, 87.8%; in the experiment on COLO 205 colon, 97.8%; with DU-145 prostate it was 101%; with K-562 leukemia, 83.9%. Also, the growth with MALME-3M melanoma is 113%; in the experiment on MDA-MB-231 breast, 97.7%; in the experiment with RXF 393 renal, 93.9%; with SF-268 CNS, 92.6%; in the experiment with SF-295 CNS, 96.6%; with SF-539 CNS, 102%. For the same compound, the figures for the growth with UACC-257 melanoma and in the experiment with M14 melanoma were 96.7% and 96.4%, respectively.

With `O=C(N=Nc1c(O)[nH]c2ccc(F)cc12)c1cc2ccccc2[nH]1`, the growth with NCI-H23 lung is 97.4%; in the experiment with NCI-H226 lung it was 94.6%; in the experiment with NCI-H322M lung it was 94.4%; in the experiment with HOP-62 NSCLC it was 94.5%; in the experiment with NCI-H460 lung, 100%; with HOP-92 NSCLC, 96.4%. Further, the growth is 77.8% in the experiment with NCI-H522 lung; 91.3% in the experiment with A549/ATCC NSCLC; 97.3% in the experiment on 786-0 renal; 117% in the experiment on COLO 205 colon; 95.9% in the experiment on DU-145 prostate; 91.7% in the experiment with K-562 leukemia. In addition, the growth is 99.8% with MALME-3M melanoma; 95.1% in the experiment with MDA-MB-231 breast; 104% in the experiment on RXF 393 renal; 88.3% in the experiment with SF-268 CNS; 100% in the experiment on SF-295 CNS; 99.8% in the experiment on SF-539 CNS. In addition, the growth is 106% in the experiment on UACC-257 melanoma and 94.9% in the experiment on M14 melanoma.
